Compound activity as filed in PubChem BioAssay.
The entries come from a sample that favours hits as a whole.
IMPase Li cell – qHTS Assay for Identifying the Cell-Membrane Permeable IMPase Inhibitors: Potentiation with Lithium; Potency, µM (highest dose often 59.4 µM), without a hit: top-dose activity, negative = IMPase inhibition, most hits filed as inhibitors; CHO-M1 cells, IP1 TR-FRET (IP-One), carbachol + lithium; actives 0.35% (n = 210,000);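 also: IP1 builds up when IMPase is blocked and the TR-FRET signal falls; plate controls were basal vehicle for no effect and high inhibitor control for full effect; nearly all actives have a fitted effect of over 50% in size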
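IP1 accumulation measured by competitive TR-FRET in lysed CHO-M1 cells after 30 min compound exposure at 37C, with a small lithium addition to potentiate weak responses. Hill-equation AC50 from ratio and donor-channel data.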
ERK EGF block – qHTS Assay for Inhibitors of the ERK Signaling Pathway using a Homogeneous Screening Assay; Stimulation with EGF. HEK293-V1b, EGF-stimulated phospho-ERK AlphaScreen. Potency, µM (doses to about 11.5 µM), inactives show top-dose activity change, negative = inhibition, most hits filed as inhibitors. actives 0.41% (n = 130,000). AID 1454, 2008;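 also: plate controls were stimulated vehicle wells for no effect and unstimulated vehicle basal for full effect; nearly all actives have a fitted effect of over 55% in size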
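In this qHTS, HEK293 cells with stable type-1 vasopressin (V1b) receptor were exposed to compound at 37C for 30 min, stimulated 5 min with EGF at 25 nM, lysed, and probed for phospho-ERK by AlphaScreen.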
NPSR antagonist – qHTS Assay for Antagonists of the Neuropeptide S Receptor: cAMP Signal Transduction; Q6W5P4; CHO-NPSR cells, cAMP TR-FRET, antagonist mode; Potency, µM (series often up to 38.3 µM), for the others: at the top dose activity change, negative = inhibition, actives largely listed as inhibitors; actives 1% (n = 220,000); AID 1461, 2008; also: nearly all actives have a fitted effect of over 50% in size
Target sequence (Q6W5P4 whole entry, looked up): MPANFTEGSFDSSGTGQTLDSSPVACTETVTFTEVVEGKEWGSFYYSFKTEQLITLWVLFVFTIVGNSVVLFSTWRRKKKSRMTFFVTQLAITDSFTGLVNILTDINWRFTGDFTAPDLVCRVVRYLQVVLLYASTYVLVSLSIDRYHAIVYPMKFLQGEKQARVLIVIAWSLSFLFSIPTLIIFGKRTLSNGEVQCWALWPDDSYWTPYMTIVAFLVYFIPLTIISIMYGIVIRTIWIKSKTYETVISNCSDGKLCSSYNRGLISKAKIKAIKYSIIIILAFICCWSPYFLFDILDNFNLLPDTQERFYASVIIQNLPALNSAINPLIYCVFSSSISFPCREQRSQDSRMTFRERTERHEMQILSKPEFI
* = called active by the depositor; ! = a repeat was not active; [ ] = dose if it differs, or a comment. Calls follow the shape of the dose curve; as a rule, active = well fitted curve in the direction sought with a large enough effect; inconclusive = small, poorly fitted or top-dose-only effect, or another doubt; inactive = no such curve, though single readings can be large; an effect the other way counts as inactive or inconclusive. Unless noted, % is scaled to controls: 0 for no effect and ±100 for the full control effect; potency is read from the fitted curve at half-maximal effect.

`NC(=O)c1ccc(-c2nc(-c3ccc4c(c3)OCO4)c(-c3ccccn3)[nH]2)cc1` gave IMPase Li cell 2.51µM*! and ERK EGF block 6.7%.
Screening COC(=O)c1sc2nc(C)nc(SCC(=O)C(C)(C)C)c2c1C returned IMPase Li cell -3.2%, ERK EGF block -0.7% and NPSR antagonist -2.4%.
Screening Cc1ccccc1Nc1nc(NCc2ccco2)c2ccccc2n1 returned IMPase Li cell 17.8%, ERK EGF block -1.8% and NPSR antagonist inconclusive.
CCOC(=O)C1CCN(C2=C(NS(=O)(=O)c3ccc(Cl)cc3)C(=O)c3ccccc3C2=O)CC1 was read as ERK EGF block 31.6µM* and NPSR antagonist -58.7%.
For Cc1cc(C(=O)OCC(=O)c2ccc(Br)s2)c(C)o1 the results were IMPase Li cell -17.7%[38.3 µM] and NPSR antagonist 6.9%[46.1 µM].
`Cc1ccc(NN2C(=O)C=CC2=O)cc1` gave IMPase Li cell -0.5%, ERK EGF block -8.2% and NPSR antagonist 4.7%.
Screening COc1ccc(C(=O)/C(=C\c2ccco2)N2C=CC=CC2=C(C#N)C#N)cc1 returned IMPase Li cell 26.0%[38.3 µM] and NPSR antagonist -26.2%[46.1 µM].
For O=C(/C(=C/O)N=Nc1ccc(Cl)cc1)c1ccncc1 the results were IMPase Li cell -4.0%[38.3 µM] and NPSR antagonist inconclusive.
Screening CCCn1c(C)nc2c(NCCCN(C)C)nc(C)nc21 returned IMPase Li cell 6.1% and ERK EGF block -8.9%.
`c1cc2c3c(cccc3c1)C(N1CCOCC1)=N2` gave ERK EGF block -0.1%[57.5 µM] and NPSR antagonist -21.2%.
`COC(=O)C1(C(=O)OC)C[C@@H]2CON=C2[C@H]1c1ccccc1` gave IMPase Li cell 12.5% and ERK EGF block -6.1%.
C/C(=N/NC(N)=S)c1cc2ccc(O)cc2oc1=O was read as ERK EGF block 1.9%[57.5 µM] and NPSR antagonist -7.9%.
Screening O=C(N[C@H]1CCCc2ccccc21)O[C@@H]1C(=O)c2cc(Br)ccc2O[C@H]1c1ccc2c(c1)OCO2 returned IMPase Li cell 25.0% and ERK EGF block -4.3%.
Cc1ccc(OC/C(O)=C(\C#N)c2nc3ccccc3s2)cc1 was read as IMPase Li cell 0.7%, ERK EGF block 26.6% and NPSR antagonist -1.9%.
`O=C(CCNC(=O)c1ccccc1Cl)Nc1ccc(Br)c(C(F)(F)F)c1` gave IMPase Li cell 22.4%, ERK EGF block 28.2µM* and NPSR antagonist -6.1%.
For Cc1cc(C)c(S(=O)(=O)OC[C@H]2C=CC[C@@H](CCC[C@H]3O[C@H](C(=O)OC(C)C)CC[C@@H]3C)O2)c(C)c1 the results were IMPase Li cell 17.5% and ERK EGF block -4.9%.
For COc1cccc(-c2ccc3ncnc(Nc4ccccc4)c3c2)c1 the results were IMPase Li cell 10.8%.
Screening COc1cc(OC)c(-c2c3cc(O)c(=O)cc-3oc3cc(O)c(O)cc23)cc1OC returned IMPase Li cell 5.0%, ERK EGF block 15.8µM* and NPSR antagonist -25.1%.
`C=CCn1c(SCCN2C(=O)c3ccccc3C2=O)nc2scc(-c3ccccc3)c2c1=O` gave IMPase Li cell 8.2%[38.3 µM] and NPSR antagonist 12.6µM*.
For CC1=NN(c2ccc(C)cc2)C(=O)/C1=C\C=C\c1ccccc1 the results were IMPase Li cell 14.2%, ERK EGF block inconclusive and NPSR antagonist -36.8%.
For Cc1ccc2c(C(=O)N3CCN(c4ccccc4)CC3)cc(-c3cccnc3)nc2c1C the results were IMPase Li cell -0.3%, ERK EGF block -7.1% and NPSR antagonist -47.8%.
`COc1ccccc1C(=O)Nc1nc2ccc(S(C)(=O)=O)cc2s1` gave IMPase Li cell 10µM*, ERK EGF block 5.7% and NPSR antagonist inconclusive.
`CC1=NN(c2ccccc2)C(=O)C1N=Nc1ccccc1` (stereo not drawn) gave IMPase Li cell 1.7%, ERK EGF block 11.2µM* and NPSR antagonist -2.4%.
For O=C1NC(=S)S/C1=C\C=C\c1ccc([N+](=O)[O-])o1 the results were ERK EGF block inconclusive and NPSR antagonist 7.94µM*.
`CC1CN(c2c(F)c(N)c3c(=O)c(C(=O)O)cn(C4CC4)c3c2F)CC(C)N1` (stereo not drawn) gave IMPase Li cell 15.9%.
CN1CC(c2ccccn2)C2(SC(=S)N(Cc3ccccc3)C2=O)C12C(=O)Nc1ccccc12 (stereo not drawn) was read as IMPase Li cell -8.2%[38.3 µM] and NPSR antagonist -29.6%[46.1 µM].
For Cn1cc(Cl)c(-c2n[nH]c(=S)n2-c2ccc(F)cc2)n1 the results were IMPase Li cell inconclusive, ERK EGF block 5.7% and NPSR antagonist -8.8%.
For COc1cccc(CNc2ccc(Br)cn2)c1O the results were IMPase Li cell 7.6%[38.3 µM] and NPSR antagonist -5.2%[46.1 µM].
O=C1S/C(=C/c2ccc(N3CCOCC3)o2)C(=O)N1Cc1ccc(F)cc1 was read as IMPase Li cell -16.7%[38.3 µM] and NPSR antagonist -18.3%[46.1 µM].
For CC(=O)c1oc2ccccc2c1NC(=O)CCCN1C(=O)c2ccccc2C1=O the results were IMPase Li cell 12.6µM* and NPSR antagonist -7.5%[46.1 µM].
`NS(=O)(=O)c1ccc(NC(=S)NC(=O)c2ccc(-c3ccccc3)cc2)cc1` gave IMPase Li cell 11.2µM*, ERK EGF block 10.4% and NPSR antagonist 4.0%.
Screening CCCCCCCCCCCCC/C=C/[C@@H](O)[C@H](CO)NC(C)=O returned IMPase Li cell -4.3%.
Screening CC(=O)[C@@H](C)CCO[C@@]1(C)OCC[C@@H]1C returned IMPase Li cell 2.8%.
C[C@H](C(=O)c1ccccc1)C(c1ccccc1)N1CCOCC1 (stereo partly drawn) was read as IMPase Li cell 5.1%.
For Cc1ccc(-n2c(=O)c(C#N)cc3c(=O)n4cccc(C)c4nc32)cc1 the results were IMPase Li cell 10µM* and NPSR antagonist 5.8%[46.1 µM].
O=C(O)C[C@H](Cc1ccccc1)C(=O)O was read as IMPase Li cell -6.9%.
For COc1ccc2nc(Cl)cc(Cl)c2c1 the results were ERK EGF block 0.0%[57.5 µM] and NPSR antagonist -0.4%.
Screening COc1ccc(N2C(=O)c3ccccc3NC2c2ccc(OC)c(CSc3ccccn3)c2)cc1 (stereo not drawn) returned IMPase Li cell inconclusive and NPSR antagonist 12.6µM*.
COc1ccc(-c2csc(NC(=S)NC(=O)/C=C/c3ccco3)n2)cc1OC was read as IMPase Li cell -8.4%, ERK EGF block -4.6% and NPSR antagonist 1µM*.
CCCCSCc1nc2nc(Cl)c(Cl)nc2[nH]1 was read as IMPase Li cell -3.4%.
CCOC(=O)c1c(-c2cccc([N+](=O)[O-])c2)csc1NC(=O)C1CCCCC1 was read as IMPase Li cell 14.9%, ERK EGF block 3.8% and NPSR antagonist 10µM*.
